Data from PubChem BioAssay (NCI).
Compounds without any hit were thinned out: in the full panel of roughly 83,000, 20% have a hit.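 Interpretation: 100, growth as untreated; towards 0, rising growth inhibition; 0, no net growth; 0 to -100, cell death. Compounds scoring below 10 were considered active.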 The source made the active and inactive calls.

What was measured:
Test in all cases: NCI-60 one-dose screen, 48 h (100 = growth as untreated, 0 = no growth, -100 = all killed)
Settings in all cases: 10 µM unless noted
T-47D breast = test system: T-47D breast
BT-549 breast = test system: BT-549 breast
MDA-MB-435 melanoma = test system: MDA-MB-435 melanoma
SW-620 colon = test system: SW-620 colon
MCF7 breast = test system: MCF7 breast
HCT-116 colon = test system: HCT-116 colon
HCC-2998 colon = test system: HCC-2998 colon
KM12 colon = test system: KM12 colon

SMILES | growth (T-47D breast) | growth (BT-549 breast) | growth (MDA-MB-435 melanoma) | growth (SW-620 colon) | growth (MCF7 breast) | growth (HCT-116 colon) | growth (HCC-2998 colon) | growth (KM12 colon)
COc1ccc2c(c1OC)C(=O)O[C@H]2[C@H]1c2c(cc3c(c2OC)OCO3)CCN1C | 109% (inactive) | 98.3% (inactive) | 54.1% (inactive) | 92.1% (inactive) | 93.9% (inactive) | 92.6% (inactive) | 96.6% (inactive) | –
CCOC(=O)/C(C#N)=C\Nc1ccc2ncnc(Nc3ccc(Cl)cc3Cl)c2c1 | 58.6% (inactive) | 89.6% (inactive) | 75.7% (inactive) | 100% (inactive) | 87.6% (inactive) | 92.9% (inactive) | 119% (inactive) | –
O=c1c2cc(F)ccc2sc2c(NCCO)nc3ccccc3c12 | 93.1% (inactive) | 114% (inactive) | 110% (inactive) | 103% (inactive) | 39.4% (inactive) | 105% (inactive) | 116% (inactive) | 105% (inactive)
NS(=O)(=O)c1ccc(-n2nc(-c3ccc(Cl)cc3)c3ccccc3c2=O)cc1 | 76.8% (inactive) | 157% (inactive) | 112% (inactive) | 105% (inactive) | 88.6% (inactive) | 88.2% (inactive) | 107% (inactive) | –
CC(=O)OC[C@H]1OC(Sc2sc(C(=O)c3ccc(C)cc3)c(N)c2-c2nc3ccccc3s2)[C@H](OC(C)=O)[C@@H](OC(C)=O)[C@@H]1OC(C)=O (stereo not given in full) | 69.7% (inactive) | 83.4% (inactive) | 77.4% (inactive) | 53.4% (inactive) | 73.6% (inactive) | 39.3% (inactive) | 94.2% (inactive) | 80.6% (inactive)
COc1ccc(/C=C2\Oc3cc(OCCN4CCC(Cc5ccccc5)CC4)ccc3C2=O)cc1OC | 60.7% (inactive) | 64.2% (inactive) | 76.5% (inactive) | 40.8% (inactive) | 49.2% (inactive) | 49% (inactive) | -2.67% (active) | 68.2% (inactive)
COc1ccc(C2C(N)=NNC2c2cccc(O)c2)cc1 (stereo not given) | 101% (inactive) | 87.5% (inactive) | 100% (inactive) | 109% (inactive) | 96.6% (inactive) | 104% (inactive) | 122% (inactive) | 92.8% (inactive)
CN1CCN(c2ccc(-c3cc4c(Nc5ccc(F)c(Cl)c5)ncnn4c3)cn2)CC1 | 96.2% (inactive) | 105% (inactive) | 96.1% (inactive) | 40.4% (inactive) | 77.4% (inactive) | 1.89% (active) | 98.6% (inactive) | 93.7% (inactive)
O=C(N/N=C/c1c(Cl)cccc1Cl)c1ccc(C(F)(F)F)nc1Nc1cccc(C(F)(F)F)c1 | -9.07% (active) | -5.79% (active) | 24.2% (inactive) | 7.71% (active) | 1.97% (active) | -19.6% (active) | -29.2% (active) | 8.17% (active)
COc1cc(C(=O)N2N=C(c3ccc(S(C)(=O)=O)cc3)CC2c2ccco2)cc(OC)c1OC (stereo not given) | 59.3% (inactive) | 48.5% (inactive) | 6.67% (active) | 42.3% (inactive) | 37% (inactive) | 50.6% (inactive) | 59.9% (inactive) | 49.7% (inactive)
BrCCCc1n(Cc2ccc3ccccc3c2)c2ccccc2[n+]1Cc1ccc2ccccc2c1 | -10.9% (active) | -73.5% (active) | -96.5% (active) | -81.5% (active) | -74.7% (active) | -89.7% (active) | -90.1% (active) | -89.7% (active)
COc1ccc2sc3c(NCCCN(C)C)nc4ccccc4c3c(=O)c2c1 | 93.6% (inactive) | 69.4% (inactive) | -46.9% (active) | -77.2% (active) | 41.5% (inactive) | -88.7% (active) | -90.8% (active) | -47.2% (active)
C=C1CC[C@H](C(C)C)[C@@H]2[C@H]1[C@H]1CC(=C)[C@@H](O)CC[C@@](C)(O)[C@@H]2O1 | 97.1% (inactive) | 99.2% (inactive) | 96.8% (inactive) | 96.7% (inactive) | 97% (inactive) | 86.2% (inactive) | 77.9% (inactive) | 96.3% (inactive)
COc1ccc(-c2cnc3ccccc3n2)cc1 | 96.7% (inactive) | 95.1% (inactive) | 94.4% (inactive) | 96.6% (inactive) | 105% (inactive) | 99.2% (inactive) | 95.4% (inactive) | 92.7% (inactive)
COc1c(B(O)O)cc(F)cc1-c1nc2ccc3[nH]ncc3c2c2c1CCCC2 | 14% (inactive) | -35.5% (active) | 16.4% (inactive) | 5.71% (active) | 4.26% (active) | 3.48% (active) | 5.31% (active) | -3.54% (active)
CCCCCCCCCCCCCCCCCCOc1ccc(CC(=O)OCC[N+](C)(C)C)cc1 | 99.5% (inactive) | 95.8% (inactive) | 100% (inactive) | 99.9% (inactive) | 95.8% (inactive) | 93% (inactive) | 95.4% (inactive) | 96.8% (inactive)

SMILES | growth (T-47D breast) | growth (BT-549 breast) | growth (MDA-MB-435 melanoma) | growth (SW-620 colon) | growth (MCF7 breast) | growth (HCT-116 colon) | growth (HCC-2998 colon) | growth (KM12 colon)
O=CN(SSN(C=O)C1CCCCC1)C1CCCCC1 | 79.2% (inactive) | 137% (inactive) | 110% (inactive) | 92.3% (inactive) | 102% (inactive) | 85.9% (inactive) | 116% (inactive) | 104% (inactive)
O=c1c2cc(F)ccc2sc2c(N3CCCCC3)nc3ccccc3c12 | 105% (inactive) | 90.3% (inactive) | 107% (inactive) | 104% (inactive) | 95.8% (inactive) | 90.9% (inactive) | 101% (inactive) | 105% (inactive)
S=C(c1cccs1)N1CCN(c2cccc(Cl)c2)CC1 | 82.6% (inactive) | 59.3% (inactive) | 108% (inactive) | 103% (inactive) | 96.9% (inactive) | 83.9% (inactive) | 110% (inactive) | 102% (inactive)
Nc1ccc(Sc2ccc([N+](=O)[O-])c3nonc23)cc1 | 54.5% (inactive) | 88.8% (inactive) | 99.2% (inactive) | 46% (inactive) | 73.2% (inactive) | 66.3% (inactive) | 108% (inactive) | 96.2% (inactive)
Cc1cc2[nH]c(=O)c3c4ncccc4cn3c2cc1C | 56.5% (inactive) | 105% (inactive) | 11.1% (inactive) | -26.9% (active) | 11.6% (inactive) | -77.1% (active) | 13.7% (inactive) | 25.1% (inactive)
COc1ccc(-c2nc3sc(-c4ccc(Cl)cc4)cn3n2)cc1 | 54.9% (inactive) | 97.6% (inactive) | 75% (inactive) | 59.6% (inactive) | 48.9% (inactive) | -16.3% (active) | 78.6% (inactive) | 54.7% (inactive)
O=C(CSc1nccc(Nc2ccc(S(=O)(=O)Nc3nccs3)cc2)n1)c1ccc(C(F)(F)F)cc1 | 82.1% (inactive) | 88.2% (inactive) | 99% (inactive) | 102% (inactive) | 94.2% (inactive) | 86.7% (inactive) | 112% (inactive) | 106% (inactive)
Cc1ncc(C(=O)Nc2ccc(CN3CCN(C)CC3)c(C(F)(F)F)c2)cc1C#Cc1ccc(N)nc1 | 18.6% (inactive) | 15.3% (inactive) | -59% (active) | -2.48% (active) | 4.46% (active) | -31.3% (active) | 25.5% (inactive) | 2.86% (active)
Cc1c(C(=O)NCCN2CCOCC2)cn2ncnc(Oc3ccc(NC(=O)Nc4ccc(Cl)c(C(F)(F)F)c4)cc3)c12 | 15% (inactive) | 45.6% (inactive) | 18% (inactive) | 0.917% (active) | 7.07% (active) | 8.49% (active) | 51.1% (inactive) | 19.6% (inactive)
CCOC(=O)c1c2c(n(-c3ccc(C#N)cc3)c1-c1ccccc1)C=CCC2 | 72.6% (inactive) | 97.8% (inactive) | 95.3% (inactive) | 96.9% (inactive) | 76.4% (inactive) | 66.2% (inactive) | 90.5% (inactive) | 91.8% (inactive)
CC(=O)N1CCN(c2ccc(OCC3CO[C@](Cn4ccnc4)(c4ccc(Cl)cc4Cl)O3)cc2)CC1 (stereo not given in full) | 51.1% (inactive) | 54.7% (inactive) | 94% (inactive) | 104% (inactive) | 86.4% (inactive) | 68.4% (inactive) | 85.5% (inactive) | 87% (inactive)
COc1ccc2sc3c(NCCO)nc4ccccc4c3c(=O)c2c1 | 88.5% (inactive) | 100% (inactive) | 106% (inactive) | 101% (inactive) | 47% (inactive) | 92.7% (inactive) | 115% (inactive) | 89% (inactive)
Oc1ccc(C#CCOc2ccccc2)cc1CNCCN(Cc1ccccn1)Cc1ccccn1 | 14.4% (inactive) | 37.7% (inactive) | 32.6% (inactive) | 15.6% (inactive) | 4.05% (active) | 9.79% (active) | 28.4% (inactive) | 18.9% (inactive)
COc1cccc(Oc2ccccc2NC(=O)CNC(=O)c2cccc3ccccc23)c1 | 62.3% [5 µM] (inactive) | 50.7% [5 µM] (inactive) | -20.5% [5 µM] (active) | 22.4% [5 µM] (inactive) | 20.5% [5 µM] (inactive) | 3.51% [5 µM] (active) | 25.5% [5 µM] (inactive) | 13.5% [5 µM] (inactive)
C=C(C)[C@@H]1CC[C@]2(N=C=O)CC[C@]3(C)[C@H](CC[C@@H]4[C@@]5(C)Cc6c([nH]c7ccccc67)C(C)(C)[C@@H]5CC[C@]43C)[C@@H]12 | 62.4% (inactive) | 84.3% (inactive) | 86.4% (inactive) | 78% (inactive) | 39.5% (inactive) | 11.6% (inactive) | 98.4% (inactive) | 70.5% (inactive)
